M1 PAM parental – nonselective activator or artifact in parental CHO-K1 calcium assay; ATP EC20, Fluo-8 calcium fluorescence; 0% at ATP EC20, 100% at ATP max; activation, % at 3 µM; hit rate 0.02% among 360,000; AID 602247;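 active = activation above the run cutoff, the mean activation of all test compounds plus 3 SD, cut at about 40% in these data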;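 also: peak over basal fluorescence ratio in a 140 s read after ATP addition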
CHRM1 antagonist – blocks human M1 muscarinic receptor; AID 588852; hit rate 1.3% among 360,000; CHO-K1 hM1, Fluo-8 calcium fluorescence, ACh EC80 antagonist; P11229; inhibition, % at 3 µM;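 active = percent inhibition above its own plate's cutoff, namely the mean of that plate's compound wells plus 3 SD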;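 also: peak over basal fluorescence ratio during 140 s after agonist addition; 0% = ACh EC80 plus DMSO and 100% = DMSO alone without agonist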
Target sequence (P11229 whole entry, looked up): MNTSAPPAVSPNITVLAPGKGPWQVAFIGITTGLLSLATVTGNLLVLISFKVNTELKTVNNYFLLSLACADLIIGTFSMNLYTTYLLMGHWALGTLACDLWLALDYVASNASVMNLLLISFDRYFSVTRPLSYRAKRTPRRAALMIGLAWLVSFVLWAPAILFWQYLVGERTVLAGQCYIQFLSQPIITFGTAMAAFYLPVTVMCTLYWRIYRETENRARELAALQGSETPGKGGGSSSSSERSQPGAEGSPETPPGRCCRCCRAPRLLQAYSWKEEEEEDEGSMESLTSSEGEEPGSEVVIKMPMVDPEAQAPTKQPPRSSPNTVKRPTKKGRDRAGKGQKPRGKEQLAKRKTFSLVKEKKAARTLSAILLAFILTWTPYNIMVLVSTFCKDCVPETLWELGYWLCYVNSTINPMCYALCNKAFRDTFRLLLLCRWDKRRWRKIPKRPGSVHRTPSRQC
CHRM1 agonist – human M1 muscarinic receptor agonism. CHO-K1 hM1, Fluo-8 calcium fluorescence, agonist mode; 0% DMSO, 100% acetylcholine EC100. activation, % at 3 µM. hit rate 0.33% among 360,000. AID 588814;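 active = activation above the run's mean compound activation plus 3 SD, cut at about 16% in these data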;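 also: peak over basal fluorescence ratio within a 140 s kinetic read after compound addition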
CHO-K1 Ca antag – M1 antagonist counterscreen hit in parental CHO-K1 cells. ATP-induced calcium, Fluo-8 fluorescence. inhibition, % at 3 µM. hit rate 0.6% among 360,000. AID 602250;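 active = inhibition above a per-plate cutoff, the plate's mean sample inhibition plus 3 SD, cut at about 24% in these data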;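 also: 0% = DMSO plus EC80 ATP and 100% = DMSO alone without ATP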
M1 ag parental – nonselective activator or artifact in parental CHO-K1 cells. Fluo-8 calcium fluorescence; scaled to maximal ATP response, vehicle zero. activation, % at 3 µM. hit rate 0.48% among 360,000; in the data active = activation above about 15%;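 also: untransfected CHO-K1 host cells lacking M1 receptor as counterscreen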
CHRM1 PAM – potentiates human M1 receptor response to acetylcholine; P11229; CHO-K1 hM1, Fluo-8 calcium fluorescence, ACh EC20; 0% = ACh EC20, 100% = maximal ACh; activation, % at 3 µM; hit rate 0.088% among 360,000; in the data active = activation above about 19%, passing the limit was not always enough
An asterisk follows results filed as active. Compounds with a hit are over-represented: about 2.3% of the library has one in this group of screens.

`CCc1ccc(OCC(=O)Nc2ccncc2)cc1` gave M1 PAM parental -9.8, CHRM1 antagonist 22.4, CHRM1 agonist 2.5, CHO-K1 Ca antag 22.4, M1 ag parental 16.8* and CHRM1 PAM -10.9.
For COc1ccc(-n2c(-c3ccc(Cl)cc3)c[n+]3c2CCc2ccccc2-3)cc1 the results were M1 PAM parental 24.5, CHRM1 antagonist 17.9, CHRM1 agonist -12.8, CHO-K1 Ca antag -4.3, M1 ag parental 0.5 and CHRM1 PAM -21.2.
COc1cccc(-c2c(NC(=O)c3ccco3)n(-c3ccc(C)cc3)nc(C)c2=O)c1 was read as M1 PAM parental -5.7, CHRM1 antagonist -0.9, CHRM1 agonist -1.2, CHO-K1 Ca antag 32.4*, M1 ag parental -0.5 and CHRM1 PAM 8.6.
For CCC(C)N(CCNC(=O)CC1Oc2ccccc2NC1=O)C1CCCCC1 (stereo not drawn) the results were M1 PAM parental 13.7, CHRM1 antagonist 90.3*, CHRM1 agonist -13.4, CHO-K1 Ca antag -6.5, M1 ag parental 0.0 and CHRM1 PAM -33.1.
Screening COCCn1c(SCC(=O)NCC2CCCO2)nc2c([nH]c3ccccc32)c1=O (stereo not drawn) returned M1 PAM parental 2.9, CHRM1 antagonist -8.6, CHRM1 agonist -2.6, CHO-K1 Ca antag -3.9, M1 ag parental 0.4 and CHRM1 PAM 3.9.
`CN(C(=O)c1ccc(NC(=O)Cc2ccc([N+](=O)[O-])cc2)cc1)C1CCCC1` gave M1 PAM parental 4.7, CHRM1 antagonist 7.3, CHRM1 agonist 13.9, CHO-K1 Ca antag -5.5, M1 ag parental 11.0 and CHRM1 PAM 6.8.
CC(Oc1ccc2c3c(c(=O)oc2c1)CCCC3)C(=O)NCc1cccnc1 (stereo not drawn) was read as M1 PAM parental 12.0, CHRM1 antagonist -15.0, CHRM1 agonist -4.1, CHO-K1 Ca antag -17.9, M1 ag parental 3.3 and CHRM1 PAM 15.8.
CCC(=O)c1ccc(OCc2ccc(C(=O)c3ccccc3)cc2)cc1 was read as M1 PAM parental -8.6, CHRM1 antagonist 51.0*, CHRM1 agonist -3.1, CHO-K1 Ca antag 11.0, M1 ag parental 11.8 and CHRM1 PAM -18.8.
For Cc1ccccc1OCC(=O)NNC(=O)c1ccoc1C the results were M1 PAM parental -9.2, CHRM1 antagonist 2.3, CHRM1 agonist -1.6, CHO-K1 Ca antag -9.2, M1 ag parental 0.1 and CHRM1 PAM 4.5.
Screening CC(=O)Oc1ccc(C)cc1-n1nc2ccccc2n1 returned M1 PAM parental -5.3, CHRM1 antagonist 1.6, CHRM1 agonist -2.4, CHO-K1 Ca antag 23.9*, M1 ag parental -0.4 and CHRM1 PAM 3.9.
For O=[N+]([O-])c1ccc(/C=C/C2=NN(c3ccccc3)C(c3ccco3)C2)cc1 (stereo not drawn) the results were M1 PAM parental -13.5, CHRM1 antagonist 25.5*, CHRM1 agonist 18.8*, CHO-K1 Ca antag 32.5*, M1 ag parental 20.3* and CHRM1 PAM -13.3.
COc1ccccc1CNc1nc(NCc2ccccc2OC)c2sccc2n1 was read as M1 PAM parental 11.5, CHRM1 antagonist 31.1*, CHRM1 agonist -2.4, CHO-K1 Ca antag 1.0, M1 ag parental 3.2 and CHRM1 PAM -17.9.
For COc1ccc(NC(=O)C2Cc3c(-c4cccc(C(N)=O)c4)ccnc3O2)cc1OC (stereo not drawn) the results were M1 PAM parental -2.8, CHRM1 antagonist -18.5, CHRM1 agonist -0.2, CHO-K1 Ca antag -7.5, M1 ag parental -0.2 and CHRM1 PAM 4.2.
CCCn1c(Cc2ccccc2)n[nH]c1=S was read as M1 PAM parental 18.5, CHRM1 antagonist 17.0, CHRM1 agonist -5.5, CHO-K1 Ca antag -12.8, M1 ag parental 0.3 and CHRM1 PAM -6.0.
Screening C/C(=N\NC(=O)Cc1ccc(Cl)cc1)c1cccc(NC(=O)c2cccnc2)c1 returned M1 PAM parental 3.6, CHRM1 antagonist 1.9, CHRM1 agonist -4.0, CHO-K1 Ca antag -7.6, M1 ag parental 1.1 and CHRM1 PAM -4.6.
C[C@@H]1CN([C@H](C)CO)S(=O)(=O)c2ccc(Br)cc2O[C@H]1CN(C)C(=O)Cc1ccccn1 was read as M1 PAM parental 17.8, CHRM1 antagonist 6.1, CHRM1 agonist -2.4, CHO-K1 Ca antag -5.4, M1 ag parental 2.6 and CHRM1 PAM -2.2.
Screening N#Cc1ccc(CC(=O)c2ccccc2)[nH]c1=O returned M1 PAM parental 3.6, CHRM1 antagonist -14.8, CHRM1 agonist 0.1, CHO-K1 Ca antag -4.4, M1 ag parental 8.6 and CHRM1 PAM 6.5.

Screening data: PubChem BioAssay, The Scripps Research Institute Molecular Screening Center
